Screens deposited in PubChem by National Center for Advancing Translational Sciences (NCATS).
BLM helicase inh-1 – qHTS Assay for Inhibitors of Bloom's syndrome helicase (BLM). RecQ-like DNA helicase BLM (Homo sapiens), P54132. recombinant BLM DNA unwinding, fluorescence dequenching. Potency, µM (doses to about 56.1 µM), for the others: at the highest dose activity change, negative = inhibition, hits mostly inhibitors. actives 0.2% (n = 350,000);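 also: potency is read from the fitted curve at half-maximal effect; plate controls were vehicle for no effect and no enzyme for full effect; nearly all actives have a fitted effect of over 35% in size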
Target sequence (P54132 whole entry, looked up): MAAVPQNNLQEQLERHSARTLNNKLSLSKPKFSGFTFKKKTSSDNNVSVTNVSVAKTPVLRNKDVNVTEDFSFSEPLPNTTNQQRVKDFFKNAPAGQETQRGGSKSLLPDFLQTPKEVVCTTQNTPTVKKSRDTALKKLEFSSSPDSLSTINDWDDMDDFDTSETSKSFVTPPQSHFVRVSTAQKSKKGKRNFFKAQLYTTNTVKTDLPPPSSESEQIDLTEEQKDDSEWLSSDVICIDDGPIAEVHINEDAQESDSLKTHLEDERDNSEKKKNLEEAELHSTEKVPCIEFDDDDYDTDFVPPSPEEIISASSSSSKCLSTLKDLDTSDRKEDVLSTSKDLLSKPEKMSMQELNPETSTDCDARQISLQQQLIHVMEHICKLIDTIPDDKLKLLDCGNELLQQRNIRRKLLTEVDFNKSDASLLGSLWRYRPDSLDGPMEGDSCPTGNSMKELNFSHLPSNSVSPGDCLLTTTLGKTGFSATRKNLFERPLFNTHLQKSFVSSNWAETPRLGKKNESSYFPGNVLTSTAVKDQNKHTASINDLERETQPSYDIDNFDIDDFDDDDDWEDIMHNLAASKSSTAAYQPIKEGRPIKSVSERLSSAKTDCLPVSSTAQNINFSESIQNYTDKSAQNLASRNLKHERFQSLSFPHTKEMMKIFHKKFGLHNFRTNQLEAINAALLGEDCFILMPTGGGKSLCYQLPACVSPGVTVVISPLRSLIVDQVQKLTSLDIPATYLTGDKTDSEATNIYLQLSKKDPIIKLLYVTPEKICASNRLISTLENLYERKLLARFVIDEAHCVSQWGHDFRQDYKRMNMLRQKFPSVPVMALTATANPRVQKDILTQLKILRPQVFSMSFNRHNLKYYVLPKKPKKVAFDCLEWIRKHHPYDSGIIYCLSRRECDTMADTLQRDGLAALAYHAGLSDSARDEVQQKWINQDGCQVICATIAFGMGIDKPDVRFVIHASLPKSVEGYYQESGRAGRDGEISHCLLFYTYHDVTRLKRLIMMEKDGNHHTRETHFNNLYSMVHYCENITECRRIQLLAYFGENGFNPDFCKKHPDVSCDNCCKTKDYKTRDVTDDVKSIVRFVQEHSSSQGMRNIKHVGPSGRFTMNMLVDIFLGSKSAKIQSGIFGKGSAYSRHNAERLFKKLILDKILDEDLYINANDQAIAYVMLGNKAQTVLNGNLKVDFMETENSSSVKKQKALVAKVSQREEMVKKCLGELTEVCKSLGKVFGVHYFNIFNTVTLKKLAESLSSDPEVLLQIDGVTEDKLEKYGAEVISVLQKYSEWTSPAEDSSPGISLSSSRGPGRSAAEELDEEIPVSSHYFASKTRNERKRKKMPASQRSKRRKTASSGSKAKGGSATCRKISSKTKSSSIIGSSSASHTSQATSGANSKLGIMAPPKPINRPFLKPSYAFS
FEN1 inhibitor – qHTS Assay for the Inhibitors of Human Flap endonuclease 1 (FEN1) | P39748 | Recombinant FEN1 flap cleavage, fluorescence, 15 min | Potency, µM (doses to about 114 µM), without a hit: at the top dose activity change, negative = inhibition, hits mostly inhibitors | actives 0.35% (n = 390,000) | AID 588795, 2011; also: potency is read from the fitted curve at half-maximal effect; % is scaled to controls: 0 for no effect and ±100 for the full control effect; nearly all actives have a fitted effect of over 65% in size
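Potency values derive from four-parameter Hill fits of normalized qHTS data. The reaction used 10 nM FEN1 preincubated 15 min at room temperature with compound, then 50 nM DNA substrate, read at 0 and 15 min.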
RECQ1 helicase – qHTS Assay for Inhibitors of RecQ-Like Dna Helicase 1 (RECQ1); RECQ1 DNA unwinding, red fluorescence kinetic read; Potency, µM (series often up to 57.3 µM), for the others: at the top dose activity, negative = inhibition, hits mostly inhibitors; actives 0.54% (n = 240,000);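 also: potency is read from the fitted curve at half-maximal effect; plate controls were vehicle for no effect and no enzyme for full effect; nearly all actives have a fitted effect of over 30% in size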
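50 nM RECQ1T1 preincubated 15 min with compound in Tris pH 8.0 buffer with MgCl2, DTT, Tween-20 and 2.5 ug/ml poly(dI-dC); started with 200 nM TAMRA/BHQ-2 forked duplex and 2 mM ATP. Unwinding read as fluorescence (525/598 nm), two reads 2 h apart.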
PI5P4Ka inh – qHTS for Inhibitors of phosphatidylinositol 5-phosphate 4-kinase (PI5P4K). actives 1.2% (n = 330,000). Phosphatidylinositol 5-phosphate 4-kinase type-2 alpha (Homo sapiens), P48426. max response, %. PI5P4Kalpha enzyme, ADP-Glo luminescence, 60 min; stronger effect = lower value; active = max response of -50% or lower; inconclusive = between -30% and -50%; inactive = -30% or higher; also: value at the top dose of about 77 µM; % is scaled to controls: 0 for no effect and ±100 for the full control effect
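ADP-Glo luminescence end-point read after a 60 min room-temperature kinase reaction of PI5P4Kalpha plus substrate, initiated with ATP at 5 microM final. Buffer: 0.038 M HEPES pH 7.4, EGTA, 0.1% CHAPS, 5% DMSO.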
WRN helicase inh-1 – qHTS for Inhibitors of WRN Helicase; actives 0.46% (n = 360,000); WRN helicase unwinding, fluorescent forked duplex, kinetic; Bifunctional 3'-5' exonuclease/ATP-dependent helicase WRN (Homo sapiens), Q14191; Potency, µM (top dose mostly 114 µM), for the others: top-dose activity change, negative = inhibition, actives largely listed as inhibitors; also: potency is read from the fitted curve at half-maximal effect; % is scaled to controls: 0 for no effect and ±100 for the full control effect; nearly all actives have a fitted effect of over 55% in size
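Primary qHTS, 1536-well format. 20 nM WRN + compound, 15 min RT; start with 100 nM forked fluorophore/quencher duplex, 2 mM ATP (final); kinetic read ex 525/em 598 nm.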
APEX1 inh – qHTS Assay for Inhibitors of the Human Apurinic/apyrimidinic Endonuclease 1 (APE1); AID 2517, 2012; Potency, µM (series often up to 65.8 µM), for inactives: top-dose activity change, negative = inhibition, most hits filed as inhibitors; actives 0.35% (n = 350,000); DNA repair nuclease/redox regulator APEX1 (Homo sapiens), P27695; recombinant APE1, TAMRA/BHQ-2 abasic DNA cleavage fluorescence;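 also: potency is read from the fitted curve at half-maximal effect; plate controls were vehicle for no effect and reference inhibitor for full effect; nearly all actives have a fitted effect of over 55% in size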
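Activity was derived from the fluorescence gain between first and third kinetic reads (60 s intervals, ex 525/em 598 nm) after 50 nM THF-abasic TAMRA/BHQ-2 duplex was added to 0.75 nM APE1 preincubated 15 min with compound.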
WRN helicase inh-2 – qHTS for Inhibitors of WRN Helicase: Confirmatory Assay for Cherry-picked Compounds | shares compounds with WRN helicase inh-1 | WRN helicase DNA unwinding, fluorescence kinetic | Potency, µM (doses to about 57.1 µM), without a hit: at the highest dose activity, negative = inhibition, most hits filed as inhibitors | actives 63% (n = 610); also: potency is read from the fitted curve at half-maximal effect; nearly all actives have a fitted effect of over 65% in size
TO displacement – qHTS for Inhibitors of WRN Helicase: Thiazole Orange DNA Binding Counterscreen; thiazole orange DNA binding displacement, fluorescence; AID 720499, 2013; actives 10% (n = 610); Potency, µM (titrated, usually from 57.1 µM), inactives show top-dose activity change, negative = inhibition, actives largely listed as inhibitors; shares compounds with WRN helicase inh-1;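 also: drop in dye fluorescence marks compound binding to DNA; potency is read from the fitted curve at half-maximal effect; % is scaled to controls: 0 for no effect and ±100 for the full control effect; nearly all actives have a fitted effect of over 60% in size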
BLM helicase inh-2 – qHTS for Inhibitors of WRN Helicase: BLM Helicase Counterscreen for WRN Inhibitors; Potency, µM (series often up to 57.1 µM), without a hit: at the top dose activity change, negative = inhibition, hits mostly inhibitors; Recombinant BLM helicase DNA unwinding, red fluorescence; actives 60% (n = 610); shares compounds with WRN helicase inh-1; AID 720503, 2013; also: potency is read from the fitted curve at half-maximal effect; nearly all actives have a fitted effect of over 60% in size
An asterisk follows results filed as active; i = inactive; ? = inconclusive; . = no result shown; [ ] = remark or other dose. In the library only some 1.5% were active in any assay of this set; here they are far more common. Unless noted, calls follow the shape of the dose curve; as a rule, active = well fitted curve in the direction sought with a large enough effect; inconclusive = small, poorly fitted or top-dose-only effect, or another doubt; inactive = no such curve, though single readings can be large; an effect the other way counts as inactive or inconclusive.

SMILES | BLM helicase inh-1 | FEN1 inhibitor | RECQ1 helicase | PI5P4Ka inh | WRN helicase inh-1 | APEX1 inh | WRN helicase inh-2 | TO displacement | BLM helicase inh-2
Fc1ccc(C2=CC(c3ccco3)n3ncnc3N2)cc1 (configuration not stated) | 2% | 1% | i | 9 | -13% | -7% | . | . | .
COc1cc(/C=C2/SC(=S)N(CC(=O)O)C2=O)ccc1OC(=O)c1cccs1 | 0% | 0% | i | -15 | ? | 2% | ? | -13% | -17%
CCc1ccc(-c2cn3c(n2)sc2cc(C(=O)NCCc4ccc(OC)cc4OC)ccc23)cc1 | 2% | 5% | . | . | . | . | . | . | .
CSc1nc(NCCN(C)C)c2sc3nc(-c4ccco4)c4c(c3c2n1)CCC4 | . | ? | . | -10 | -22% | . | . | . | .
N=C1S/C(=C\c2ccc(-c3cccc(Cl)c3)o2)C(=O)N1c1nccs1 | ? | ? | -1% | -63* | 45µM* | 20% | 22µM* | 17µM* | 7.6µM*
COc1cc(/C=N/NC(=O)c2ccc3c(c2)OCCO3)c(Br)c(Br)c1O | -11% | ? | . | -29 | ? | 42% | ? | -24% | ?
O=C(COc1ccc(/C=N/NC(=O)c2ccncc2)cc1)Nc1ccccc1 | -9% | 1% | . | 1 | -21% | -32% | . | . | .
CC12C=C(/C=C/C=C/c3ccccc3)C(C)(C1)C(/C=C/c1ccccc1)CC2=O (configuration not stated) | -9%[12.4 µM] | . | -2%[11.5 µM] | . | . | ? | . | . | .
C[C@@H]1NC(=O)N[C@@H]1CCCCCC(=O)O | . | 2% | . | 0 | ? | . | ? | -1% | ?
N#C/C(=C\c1ccc(-c2ccc(C(=O)O)cc2)o1)C(=O)Nc1ccccc1C(=O)O | -7% | ? | . | . | . | . | ? | 11µM* | 19µM*
C=CCn1c(SCC(=O)c2ccc(O)c(O)c2)nnc1-c1ccccc1OC | -4% | 9% | ? | -8 | ? | -5% | 15µM* | -7% | 12µM*
COc1ccc(-c2csc(NC(=S)NC(=O)c3cccs3)n2)cc1OC | -19% | -35% | -22% | -67* | ? | -9% | ? | ? | ?
O=C1c2cccc(NCCNCCO)c2C(=O)c2cccc(NCCNCCO)c21 | . | 4µM* | . | -17 | 7.1µM* | . | 6.1µM* | 1.2µM* | 7.6µM*
CN=Cc1nc(-c2ccccc2)oc1O | 5% | 3% | 1% | -13 | 6% | -5% | . | . | .
O=C1c2cc(O)c(O)cc2OC(c2ccc(O)c(O)c2)C1O (configuration not stated) | . | 32µM* | . | ? | ? | . | 14µM* | -14% | ?
CCOC(=O)C1=C(C)N=c2sc(=Cc3ccc(OCC(=O)O)cc3)c(=O)n2C1c1ccc(Cl)cc1 (configuration not stated) | . | . | . | ? | ? | . | 7.6µM* | 357% | 3.4µM*
